The entries come from a sample that favours hits as a whole.
Tgondii IFNg: T. gondii growth inhibition under IFN-gamma; Toxoplasma gondii growth in IFN-gamma-treated host cells; stronger effect = lower value; activity change, negative = inhibition, % (concentration not given with the values); 69,000 tested, 3.8% active; AID 1259416; in the data active = activity change below about -70%, passing the limit was not always enough;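 note: host cells are HeLa cells infected with Toxoplasma gondii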
* hit, by the source's call; i = inactive; ! = not confirmed by another sample.

SMILES	Tgondii IFNg
CC(C)(C)c1ccc2oc(CNC(=O)c3cccnc3)nc2c1	5
COc1ccc(-c2nc(CCNC(=O)c3cccs3)cs2)cc1OC	i
O=C(c1ccc2c(c1)OCO2)N1CCN(S(=O)(=O)c2cc3c4c(c2)CCC(=O)N4CCC3)CC1	-4
COc1ccc2[nH]c(C)c(C(=O)NCc3cc(Cl)c4c(c3)OCCCO4)c2c1	-85*
O=C(NCCCN1CCCCC1)c1csc(-c2ccc(N3CCCC3)nc2)n1	16
CCCCC(c1nnnn1C1CCCCC1)N1CCN(CC)CC1 (centres undefined)	7
CC(C)N(C)Cc1cnc2n1CCN(C(=O)NC1CCCC1)C2C (centres undefined)	3
CN(C)C(=O)COCC1CN(Cc2nccs2)Cc2cncn2C1 (centres undefined)	-2
Nc1nc(Nc2ccc3c(c2)CC[C@@H](N2CCCC2)CC3)nn1-c1cc2c(nn1)-c1ccccc1CCC2	-76*
Cc1cccc(C2c3[nH]c4ccccc4c3CCN2C(=O)c2ccccc2Cl)c1 (centres undefined)	-110*
O=C(Nc1ccc(-c2nnn(CC(=O)N3CCc4ccccc4C3)n2)cc1)c1cccnc1	-24
O=C(NCCc1csc(-c2cccc(F)c2)n1)c1ccc(Br)cc1	-50
CCCCCCCC(=O)OCC(=O)[C@@]1(O)CC[C@H]2[C@@H]3CCC4=CC(=O)CC[C@]4(C)[C@H]3[C@@H](O)C[C@@]21C	-5
O=C(CCn1c(=O)sc2ccccc21)Nc1ccc(S(=O)(=O)N2CCCCC2)cc1	-88*
COc1ccccc1OC1CN(Cc2cccc(OC)c2O)C1	-4
COc1cccc(CNC2=NCCNC23CCN(S(=O)(=O)c2ccc(C)c(C)c2)CC3)c1	10
O=C(NC1CCCCC1)N1C[C@@H]2N[C@H](C1)C2c1ccc(-c2ccc(F)cc2)cc1 (some centres undefined)	-77*!
CC(C)c1ccc(NC2CCCN(c3ncccn3)C2)cc1 (centres undefined)	11
O=C(NCc1cccnc1)C1CCN(Cc2cc3ccccc3n2Cc2ccc(F)cc2)CC1	-6
C[C@@H](NC(=O)C[C@H]1CC[C@@H]2[C@@H](COc3ccc(NS(=O)(=O)c4ccc(Cl)cc4)cc3C(=O)N2C)O1)c1ccccc1	-89*
CCc1ccc(NC(=O)c2c(O)c3ccccc3n(CC)c2=O)cc1	-16
Cc1ccc(NC(=O)c2c(O)c3cccnc3n(-c3cccc(F)c3)c2=O)c(C)c1	-33
CCOC(=O)c1cc(-c2ccccc2)sc1NC(=O)c1ccc(Cl)cc1	17
CC(C)Oc1ccc(CNC(=O)c2nc(Nc3ccccc3)c3ccccc3n2)cc1	-11
COc1ccc(S(=O)(=O)CCNC(=O)c2nc3ccccc3n(C)c2=O)cc1	7
SMILES	Tgondii IFNg
Cc1cccc(C(=O)Nc2nc(-c3ccccc3)c(-c3ccccc3)s2)c1	-72*
CNC(=O)c1ccc(-c2nc(CN3CCN(S(C)(=O)=O)CC3)c(C)o2)cc1	-8
CCOc1ccc(Cc2nccc3cc(OCC)c(OCC)cc23)cc1OCC	-83*
CCN(CC)C(=O)CSc1nnc2c(n1)[nH]c1ccc(C)cc12	4
CCn1ccnc1CN1CCCC(c2cccc(Cc3ccc(Cl)cc3)n2)C1 (centres undefined)	14
CC(=O)OCC(=O)[C@H]1CC[C@H]2[C@@H]3CC=C4C[C@@H](O)CC[C@]4(C)[C@H]3CC[C@]12C	-35
CCNC(=O)c1sc2cc(C)ccc2c1Cl	79
Cc1ccc(-c2nc(C(=O)N3CCC(C)CC3)c3n2CCCCC3)cc1	-32
CCOC(=O)c1cc(C)nc2c1c(=O)n(Cc1nc(-c3ccc(C)cc3)oc1C)c(=O)n2C	8
CCOC(=O)c1c(NC(=O)Nc2ccc(C)cc2)sc2c1CCN(C(=O)OCC)C2	-97*
CC(CNC(=O)c1cccs1)N(C)c1ccccc1 (centres undefined)	-35
CO[C@@H]1CC[C@@H]2[C@H]1OCCN2C(=O)/C=C/c1cccs1	9
COc1ccc2nc(CCN(C)C(=O)c3cnn4cc(C)cnc34)[nH]c2c1	0
Cc1ccc(CCNc2nc(-c3nnc(-c4ccccc4)o3)nc3ccccc23)cc1	-14
CC(C)OC[C@H]1CCC[C@]12CN(S(=O)(=O)c1cn(C)cn1)CCO2	-3
CC(C)CN1C(=O)N(C)C2(CCN(Cc3cccn3-c3cccnc3)CC2)C1=O	4
Cc1cc(C)c(N2C(=O)C3C(c4ccccc4)C=CC(c4ccccc4)C3C2=O)c(C)c1 (centres undefined)	-99*
CC(C)[C@@H](Cn1nnc2ccccc21)NC(=O)c1cnn2cccnc12	22
COc1ccc2c(c1)NC1(CCN(C(=O)c3ccc(C)c(F)c3)CC1)c1cccn1-2	24
CC1CCN(S(=O)(=O)c2ccc3c(c2)CCC(=O)N3CC(=O)Nc2ccc3c(c2)OCO3)CC1	-18
COCCO[C@H]1CCN(C(=O)c2cscn2)[C@H]1Cc1cccnc1	2
COC(=O)C1(C)CCN(c2nc(-c3cccnc3)nc3c2cnn3C)CC1	-41
CCN(Cc1ccncc1)C(=O)CCNC(=O)c1ccc(F)cc1	75
CC(=O)c1ccc(NC(=O)c2ccc(N3C(=O)CCC3=O)cc2)cc1	-23
CCc1ccc(C(=O)Nc2ccc(-c3nc(Cn4cc(C)cn4)c(C)o3)cc2)cc1	27
CSc1ncnc2c1nnn2Cc1ccccc1Cl	-28
COCC1c2c(cnn2CC2CC2)CCN1Cc1cc(C)on1 (centres undefined)	-5
C[C@@H]1CCCCO[C@@H](CN(C)C(=O)C2CCCCC2)[C@@H](C)CN([C@@H](C)CO)C(=O)c2cc(NS(=O)(=O)c3ccccc3)ccc2O1	88
Cc1cc(C)cc(Nc2nc(-c3nnc(-c4ccccc4)o3)nc3ccccc23)c1	42
